# Most compounds without a hit are left out; they make up all but 1.9% or so of the library.
# Furin inh = human furin inhibition; P09958; purified furin, fluorogenic substrate cleavage; inhibition, % at 20 µM or 30 µM; actives 0.061% (n = 220,000); AID 463115; in the data active = inhibition above about 25%
# Efa HMGR inh = blocks class II HMG-CoA reductase of Enterococcus faecalis. actives 0.41% (n = 190,000). purified E. faecalis HMGR, NADPH absorbance 340 nm kinetic. inhibition, % at 10 µM. AID 1066;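 active = inhibition above a set limit, the median over all tested compounds plus 3 SD, cut at about 9.5% in these data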;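 note: enzyme runs in reverse so mevalonate oxidation gives rising NADPH absorbance; 0% = complete reaction with DMSO and 100% = background rate lacking mevalonate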
# EP2 modulator = EP2 receptor (human) modulation; P43116; EP2-expressing cells, cAMP HTRF FRET, PGE2 co-stimulation; induction, % at 25 µM; actives 0.83% (n = 260,000); AID 940;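 active = compounds whose cAMP rise, as percent of the full-agonist control response, exceeds 60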;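 note: rat C6 glioma line stably carrying human EP2 under a CMV promoter; the protocol text gives 20 µM as final concentration; 100% = response of wells given 1 µM PGE2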
# Target sequence (P43116 whole entry, looked up): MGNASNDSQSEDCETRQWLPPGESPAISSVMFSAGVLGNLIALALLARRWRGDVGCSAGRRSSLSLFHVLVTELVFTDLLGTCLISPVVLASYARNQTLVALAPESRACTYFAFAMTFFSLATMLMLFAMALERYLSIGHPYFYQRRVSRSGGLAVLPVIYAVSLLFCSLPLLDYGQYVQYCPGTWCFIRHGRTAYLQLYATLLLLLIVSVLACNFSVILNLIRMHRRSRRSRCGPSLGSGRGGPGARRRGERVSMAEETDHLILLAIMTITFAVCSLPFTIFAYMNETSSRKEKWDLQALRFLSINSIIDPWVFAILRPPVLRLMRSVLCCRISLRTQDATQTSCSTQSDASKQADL
# PGE2 EP2 inh = inhibitors of human EP2 prostaglandin E2 receptor. C6 glioma cells expressing human EP2, cAMP TR-FRET; cells stimulated with saturating PGE2. inhibition, % at 25 µM. actives 0.52% (n = 260,000). AID 1422;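 active = percent inhibition above 40 after rounding to a whole number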;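 note: rat C6 glioma host cells with rolipram phosphodiesterase inhibitor present; the protocol text gives 20 µM as final concentration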
# m-calpain inh = calpain II (pig) inhibition. purified calpain II, fluorogenic peptide substrate, 30 min. inhibition, % at 16 µM. actives 0.37% (n = 220,000). AID 1236;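 active = inhibition above about 50%, limit read from the data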
# Active calls of the source: *; nt = not tested or not shown.
SMILES,Furin inh,Efa HMGR inh,EP2 modulator,PGE2 EP2 inh,m-calpain inh
CCOc1ccc2[nH]c(=O)c(CN(Cc3ccccc3OC)C(=O)N3CCCC3)cc2c1,nt,nt,-5.5,9.2,nt
O=C(CSc1nnc(-c2ccc(F)cc2)o1)Nc1ccccc1O,nt,nt,-72.5,7.8,nt
COc1cccc(CN(C)CC(=O)Nc2cccc(C(F)(F)F)c2)c1OC,-28.8,-2.0,11.8,7.1,63.0*
CCOC(=O)c1c(NC(=O)CSc2nnnn2C)sc(C)c1-c1ccc(C)cc1,-16.2,-5.9,50.2,12.5,55.8*
CC1C/C=C/C=C/C=C/C=C/C(O[C@@H]2O[C@H](C)[C@@H](O)[C@H](N)[C@@H]2O)CC2OC(O)(CC(O)CC3OC3/C=C/C(=O)O1)CC(O)C2C(=O)O (stereo partly drawn),-18.7,nt,28.8,nt,-30.7
CCC(=O)n1nc(-c2ccco2)nc1N,-7.1,-8.4,19.3,18.6,-0.8
Cc1ccc2cc(CN(CCCN(C)C)C(=O)Nc3ccc(Cl)cc3)c(=O)[nH]c2c1C,nt,nt,-21.1,12.2,nt
Cc1ccc(NC(=O)CSc2nnc3c(n2)[nH]c2c(C)cc(C)cc23)cc1,nt,nt,-59.5,13.5,nt
CCN(C(=O)c1cc(OC)c(OC)c(OC)c1)c1nc(-c2ccc(F)cc2)cs1,nt,nt,-41.8,7.7,nt
O=C1c2ccccc2C(=O)c2c1ccc(N1C(=O)c3ccccc3C1=O)c2-c1c(N2C(=O)c3ccccc3C2=O)ccc2c1C(=O)c1ccccc1C2=O,nt,nt,-0.4,45.5*,nt
COc1cccc(/C=C(/C(=O)OCC(=O)NC2CCCC(C)C2C)c2ccccc2)c1 (stereo not drawn),9.1,-1.6,0.7,7.7,55.7*
CC(C)c1nnc(SCC(=O)Nc2nc3c(s2)CCCC3)n1C,nt,nt,10.0,11.1,nt
CCSc1nc2sc3c(c2c2nnc(SCC(=O)NCc4ccco4)n12)CCCC3,-11.1,nt,nt,49.4*,nt
CCCOC(=O)Nc1cc(OC)ccc1[N+](=O)[O-],-5.6,-3.4,-3.8,3.7,63.1*
NC(=O)CSc1nc2ccccc2n1Cc1ccccc1F,20.5,1.4,6.8,16.2,-10.1
Cc1cccc(Cn2c(SCC(O)CCl)nc3c2c(=O)[nH]c(=O)n3C)c1 (stereo not drawn),nt,nt,15.1,9.9,nt
C/C(=N/NC(=O)c1cc(O)c(O)c(O)c1)c1ccc([N+](=O)[O-])cc1,-12.9,20.9*,21.8,6.6,-19.8
COc1ccc(-c2cc(-c3ccc(C)cc3)nc(N)c2C#N)cc1OC,nt,nt,-133.4,10.9,nt
CCS(=O)(=O)n1nc(-c2ccco2)nc1N,-33.2,10.1*,16.8,4.8,2.3
c1cncc(-c2noc(C34CC5CC(CC(C5)C3)C4)n2)c1,-11.8,1.1,63.1*,8.3,21.5
Cc1ccsc1C(=O)C1CCCN(Cc2cc(F)ccc2-n2cccn2)C1 (stereo not drawn),-28.5,18.0*,39.7,3.5,8.5
O=c1[nH]c(/C=C/c2ccc(-c3ccc(F)cc3)o2)nc(O)c1[N+](=O)[O-],nt,nt,-2.4,4.3,nt
CN(C)CCCc1c2ccccc2nc2ccc(Cl)cc12,nt,nt,2.3,57.5*,nt
O=C(CNC(=S)N(Cc1ccccc1)Cc1cccnc1)NCc1ccccc1,-17.6,-2.0,-17.5,5.6,-0.7
COc1ccc(N2CCN(C(CNC(=O)C(C)(C)C)c3ccco3)CC2)cc1 (stereo not drawn),-16.3,10.9*,-8.5,11.0,-22.9
SMILES,Furin inh,Efa HMGR inh,EP2 modulator,PGE2 EP2 inh,m-calpain inh
Cc1ccc2cc(CN(Cc3ccco3)C(=O)NC3CCCCC3)c(=O)[nH]c2c1C,-19.3,-0.6,60.6*,5.5,-20.7
CC(=O)CSc1nc2ccc(Nc3nc(N4CCOCC4)nc(N4CCOCC4)n3)cc2s1,-12.1,0.5,-28.3,4.4,-61.6
CC(=O)N(C)c1ccc(NC(=S)Nc2ccccc2)cc1,-13.8,-3.6,26.2,14.5,-5.7
CCOC(=O)NC(=O)/C(N=Nc1cc(C)cc(C)c1)=C(\C)O,-19.6,-6.1,34.0,4.0,34.7
CN1CCN(C2=C(Cl)C(=O)C(c3cnc(N4CCCCC4)s3)=C(Cl)C2=O)CC1,-12.6,-6.8,-56.6,103.6*,-74.4
COCCCNc1nc2c(c(=O)n(Cc3ccc(Cl)cc3)c(=O)n2C)n1C,nt,nt,-24.7,9.3,nt
CCCCCCOc1ccccc1C(N)=O,nt,nt,17.8,15.6,nt
C[C@@H](NC(=O)c1nc[nH]c1C(=O)N[C@@H](CCCCNC(=O)OC(C)(C)C)C(=O)OC(C)(C)C)c1ccccc1,-10.1,-4.9,7.1,4.8,60.6*
COc1ccccc1NC(=O)N(Cc1ccco1)Cc1cc2cc3c(cc2[nH]c1=O)OCCO3,nt,nt,-29.4,4.0,nt
CCN(CC)c1ccc(-c2n[nH]c(=S)n2-c2ccccc2)cc1,-16.5,-7.3,26.0,13.2,-83.0
Cc1[nH]nc2c1C(c1ccc(-c3ccccc3C#N)o1)C(C#N)=C(N)O2 (stereo not drawn),-8.2,-2.0,-33.4,63.2*,-29.7
Cc1nc([N+](=O)[O-])c(Br)n1CC(=O)c1cccc([N+](=O)[O-])c1,-23.5,16.5*,-19.8,4.9,-6.1
